The results in this text go back to PubChem BioAssay.

Experiment [1] deals with Wnt5a (protein binding on small-molecule microarray). Kind of experiment: Wnt5a binders on small-molecule microarray, primary screen, biophysical, 635/667 nm fluorescence (AID 1142).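 Further: fluorescence read at 667 nm with signal to noise per printed feature.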 As to conditions: 635 nm fluorescence, higher = more signal.
Experiment [2] can be described thus: cell viability in Huh7 cells, primary screen, cytotoxicity control for HCV replication inhibitor project, CellTiter-Glo luminescence, basal, 48 h (AID 1143).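 Further: Huh7 hepatoma cells carrying a hepatitis C replication reporter with no stimulus; test concentration not given here.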 As to conditions: Huh7 HCV replicon, higher = more signal, called active from +8 up or from −8 down. A general note: In ATP-based viability assays light output follows the ATP content of the culture.
Experiment [3] can be described thus: P. aeruginosa biofilm formation inhibitors, primary screen, PAO1 strain, BacTiter-Glo luminescence, LB-PBS (AID 1144). As to conditions: 12 h, higher = more signal.
Experiment [4] in a line: CREB reporter modulators without forskolin, primary screen, cell-based, PC12, CRE-LacZ reporter, unstimulated (AID 1145). As to conditions: no forskolin, luminescence, 4.5 h, higher = more signal, called active from +8 up or from −8 down.
Experiment [5] is described as follows: CREB reporter modulators under forskolin, primary screen, cell-based, PC12, CRE-LacZ reporter, forskolin-stimulated (AID 1146).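 Further: PC12 cells with 6xCRE LacZ reporter stimulated by forskolin 10 µM; beta-galactosidase reporter signal reflecting CREB driven transcription.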 As to conditions: luminescence, 4.5 h, higher = more signal, called active from +8 up or from −8 down.
The target of experiment [6] is Streptavidin (Streptomyces avidinii) (UniProt P22629). The experiment is described as follows: streptavidin binders on small-molecule microarray, primary screen, artefact control for SMM compound annotation, biophysical, 635/667 nm fluorescence (AID 1147).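 Further: signal reflects streptavidin binding to arrayed compounds as a control protein.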 To be noted: streptavidin binding, higher = more signal.
Experiment [7] in a line: small-molecule binders of probe aInhba, primary screen, biochemical, small-molecule microarray, 635/667 nm fluorescence (AID 1148).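 Further: score merges 667nm spot fluorescence with signal-to-noise for antibody binding to printed compounds.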 As to conditions: higher = more signal.
For experiment [8], the target named is Torsin-1A (Homo sapiens) (UniProt O14656). The experiment is described as follows: torsin A binders from cell lysate, primary screen, small-molecule microarray, wild-type, 635/667 nm (AID 1149). As to conditions: COS7 hTOR1A-WT lysate, 635 nm fluorescence, higher = more signal.
The target is the same in experiment [9]. The experiment is described as follows: small-molecule binders of mutant TOR1A in lysate, primary screen, cell lysate, small-molecule microarray, COS7 lysate, 635/667 nm fluorescence (AID 1150).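 Further: score pools 667 nm emission and signal to noise measuring lysate protein binding.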 As to conditions: COS7 hTOR1A mutant lysate, 635 nm fluorescence, higher = more signal.
The test system of experiment [10] is Sonic hedgehog protein (Shh). The experiment is described as follows: small-molecule binders of Shh protein, primary screen, biochemical, small-molecule microarray, 635/667 nm fluorescence (AID 1151).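 Further: Shh protein binding to compounds spotted on small-molecule microarray slides; score combines spot fluorescence intensity with signal-to-noise across triplicate slides.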 To be noted: small-molecule microarray binding, 635 nm fluorescence; higher = more signal.
Experiment [11] in a line: E. coli DRC41 culture turbidity changes, primary screen, E. coli filamentation inducer project, strain DRC41, OD650, 48 h (AID 1152).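 Further: E. coli MC1000 strain DRC41 lacking acrAB efflux pump and sulA.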 As to conditions: E. coli DRC41 (acrAB sulA), higher = more signal, called active from +8 up or from −8 down.
Experiment [12] is described as follows: small-molecule binders of probe aLefty1, primary screen, biochemical, small-molecule microarray, 635/667 nm fluorescence (AID 1153).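 Further: score merges spot fluorescence with signal-to-noise ratio from the scanned slide images.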 To be noted: higher = more signal.
Experiment [13] is described as follows: PSAC antagonists in infected red cells, primary screen, cell-based, P. falciparum Indochina, OD700, 1 h (AID 1154). To be noted: P. falciparum Indochina infected RBC osmotic lysis, higher = more signal, called active from +8 up or from −8 down.
The nature of experiment [14]: PSAC antagonists in infected red cells, primary screen, cell-based, P. falciparum Indochina, OD700, 2 h (AID 1155).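 Further: lysis reports solute entry through the parasite surface anion channel PSAC; channel blockers reduce lysis of infected cells.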 To be noted: P. falciparum Indochina infected erythrocytes, osmotic lysis OD700; higher = more signal, called active from +8 up or from −8 down.
Experiment [15] in a line: osmotic lysis modulators in infected erythrocytes, primary screen, PSAC antagonist project, cell-based, P. falciparum Indochina, OD700, 3 h (AID 1156). To be noted: higher = more signal, called active from +8 up or from −8 down.
Experiment [16] in a line: PSAC antagonists in infected red cells, primary screen, cell-based, P. falciparum Indochina, OD700, 18 h (AID 1157). As to conditions: P. falciparum Indochina infected erythrocytes, osmotic lysis OD700, 18 h; higher = more signal, called active from +8 up or from −8 down.
A short description of experiment [17]: modulators of S6 phosphorylation in cells, primary screen, cell-based, A549, cytoblot, luminescence, serum-stimulated (AID 1158).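 Further: serum-stimulated A549 lung adenocarcinoma cells; signal is phosphorylated S6 detected by cytoblot immunostaining with HRP secondary.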 As to conditions: A549 phospho-S6 cytoblot, 5 h, higher = more signal.
Experiment [18] addresses NADPH oxidase 2 (Homo sapiens) (UniProt P04839). Kind of experiment: NOX2-dependent H2O2 signal modulators, primary screen, NOX inhibitor project, cell-based, HEK293-NOX2, PMA-stimulated, Amplex Red fluorescence (AID 1159). Further: test concentration not given here. As to conditions: 45 min, higher = more signal, called active from +8 up or from −8 down.
The target in experiment [19] is NADPH oxidase 4 (Homo sapiens) (UniProt Q9NPH5). The experiment is described as follows: NOX4-dependent H2O2 signal modulators, primary screen, NOX inhibitor project, cell-based, HEK293-NOX4, tetracycline-induced, Amplex Red fluorescence (AID 1160). To be noted: 45 min, higher = more signal, called active from +8 up or from −8 down.
Experiment [20] concerns the target NADPH oxidase 5 (Homo sapiens) (UniProt Q96PH1). The experiment is described as follows: NOX5-dependent H2O2 signal modulators, primary screen, NOX inhibitor project, cell-based, HEK293-NOX5, Amplex Red fluorescence (AID 1161). To be noted: HEK293-NOX5, ionomycin, 45 min, higher = more signal.

Active and inactive are the calls of the source. Unless noted, how the calls were made is not given here.

Chain of NADPH oxidase 5 (Homo sapiens) (Q96PH1 whole entry, looked up): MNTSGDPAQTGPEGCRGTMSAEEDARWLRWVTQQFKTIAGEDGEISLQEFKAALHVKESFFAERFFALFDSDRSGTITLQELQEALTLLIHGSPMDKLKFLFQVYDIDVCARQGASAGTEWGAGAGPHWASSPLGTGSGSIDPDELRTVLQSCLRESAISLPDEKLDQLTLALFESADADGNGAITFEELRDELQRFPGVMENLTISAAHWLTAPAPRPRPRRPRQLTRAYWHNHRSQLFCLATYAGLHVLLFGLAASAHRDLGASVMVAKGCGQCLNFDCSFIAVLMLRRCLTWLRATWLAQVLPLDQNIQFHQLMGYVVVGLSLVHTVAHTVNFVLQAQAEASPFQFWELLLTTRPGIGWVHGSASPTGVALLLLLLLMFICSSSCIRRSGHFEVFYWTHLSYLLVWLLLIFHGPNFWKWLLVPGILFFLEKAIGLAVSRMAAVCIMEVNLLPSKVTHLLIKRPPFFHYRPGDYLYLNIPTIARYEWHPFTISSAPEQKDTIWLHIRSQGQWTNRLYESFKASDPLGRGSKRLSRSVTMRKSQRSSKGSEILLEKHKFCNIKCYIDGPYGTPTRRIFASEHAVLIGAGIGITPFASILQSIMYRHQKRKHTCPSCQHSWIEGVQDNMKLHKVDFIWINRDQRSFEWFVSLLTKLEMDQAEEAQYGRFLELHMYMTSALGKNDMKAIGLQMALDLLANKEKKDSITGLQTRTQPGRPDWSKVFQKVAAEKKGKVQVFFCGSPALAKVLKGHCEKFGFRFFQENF
Chain of NADPH oxidase 4 (Homo sapiens) (Q9NPH5 whole entry, looked up): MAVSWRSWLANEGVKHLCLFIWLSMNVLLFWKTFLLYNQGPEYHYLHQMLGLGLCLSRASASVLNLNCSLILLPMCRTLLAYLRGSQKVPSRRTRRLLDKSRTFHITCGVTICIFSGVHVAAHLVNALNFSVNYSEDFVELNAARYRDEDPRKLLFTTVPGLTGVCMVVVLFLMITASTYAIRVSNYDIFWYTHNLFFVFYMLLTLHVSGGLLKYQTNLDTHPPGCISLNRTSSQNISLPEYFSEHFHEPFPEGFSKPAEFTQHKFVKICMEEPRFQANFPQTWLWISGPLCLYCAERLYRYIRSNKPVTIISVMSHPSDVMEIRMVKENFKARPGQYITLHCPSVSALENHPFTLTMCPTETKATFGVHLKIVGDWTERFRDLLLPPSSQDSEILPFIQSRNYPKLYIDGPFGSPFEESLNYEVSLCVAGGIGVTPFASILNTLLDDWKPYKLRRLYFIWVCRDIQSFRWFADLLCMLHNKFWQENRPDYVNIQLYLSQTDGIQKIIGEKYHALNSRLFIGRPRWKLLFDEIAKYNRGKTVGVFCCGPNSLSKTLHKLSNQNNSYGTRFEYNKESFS
Chain of Streptavidin (Streptomyces avidinii) (P22629 whole entry, looked up): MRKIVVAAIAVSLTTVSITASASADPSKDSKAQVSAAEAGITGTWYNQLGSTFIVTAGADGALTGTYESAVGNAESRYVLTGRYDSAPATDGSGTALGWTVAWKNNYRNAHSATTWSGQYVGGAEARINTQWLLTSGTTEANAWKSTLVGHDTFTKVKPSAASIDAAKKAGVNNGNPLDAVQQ
Chain of Torsin-1A (Homo sapiens) (O14656 whole entry, looked up): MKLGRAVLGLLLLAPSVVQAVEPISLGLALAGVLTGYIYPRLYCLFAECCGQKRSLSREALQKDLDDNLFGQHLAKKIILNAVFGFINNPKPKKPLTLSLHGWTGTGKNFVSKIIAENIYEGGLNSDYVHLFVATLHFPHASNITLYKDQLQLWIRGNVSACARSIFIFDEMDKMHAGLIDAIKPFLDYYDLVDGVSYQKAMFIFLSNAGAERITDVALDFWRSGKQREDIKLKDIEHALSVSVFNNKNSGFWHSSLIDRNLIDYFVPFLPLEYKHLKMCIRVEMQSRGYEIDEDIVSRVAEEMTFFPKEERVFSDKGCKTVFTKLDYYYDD
Chain of NADPH oxidase 2 (Homo sapiens) (P04839 whole entry, looked up): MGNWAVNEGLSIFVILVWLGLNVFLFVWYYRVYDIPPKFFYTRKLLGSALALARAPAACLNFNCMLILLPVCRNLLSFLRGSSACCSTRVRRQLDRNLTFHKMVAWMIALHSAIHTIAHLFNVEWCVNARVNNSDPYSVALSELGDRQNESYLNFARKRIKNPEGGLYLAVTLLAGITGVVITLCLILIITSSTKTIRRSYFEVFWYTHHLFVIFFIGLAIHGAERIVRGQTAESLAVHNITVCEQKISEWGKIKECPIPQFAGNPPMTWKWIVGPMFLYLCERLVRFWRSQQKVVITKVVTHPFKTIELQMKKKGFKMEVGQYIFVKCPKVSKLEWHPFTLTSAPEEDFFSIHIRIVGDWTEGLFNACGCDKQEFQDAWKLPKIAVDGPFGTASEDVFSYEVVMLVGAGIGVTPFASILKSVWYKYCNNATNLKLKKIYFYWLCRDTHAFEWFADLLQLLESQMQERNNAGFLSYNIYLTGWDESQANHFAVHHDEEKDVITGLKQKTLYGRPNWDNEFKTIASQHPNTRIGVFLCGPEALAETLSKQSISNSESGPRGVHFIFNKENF

Regarding `C=C(C)[C@@H]1CC=C(C(O)C2C=CC3C(=O)N(c4ccccc4)C(=O)C3N2Nc2ccc([N+](=O)[O-])cc2)CC1` (stereo not given in full), the composite z-score in experiment [1] was found to be 0.331; in experiment [6], 1.5; in experiment [7], 0.19; with Torsin-1A (Homo sapiens) [8], 0.875; in the experiment with Torsin-1A (Homo sapiens) [9], 0.685; in experiment [10] it was 1.11. The composite z-score in [12] stood at 0.37. In addition, the z-score was -1.14 (inactive) in [2]; -1.4 (inactive) in experiment [3]; -0.527 (inactive) in experiment [4]; -0.605 (inactive) in experiment [5]; -1.58 (inactive) in experiment [11]; 5.76 (inactive) in [13]. The z-score was 1.9 (inactive) in experiment [14]; 1.34 (inactive) in [15]; 1.79 (inactive) in experiment [16]; -0.456 in experiment [17]; -0.962 (inactive) in experiment [18]; -2.07 (inactive) in experiment [19]. For the same molecule, in experiment [20], the z-score is -2.96.
`CC(=O)NCCCC[C@@H]1NC(=O)[C@H]2C[C@@H](C(=O)NCCCCCCNC(=O)CS)[C@@H](c3cccc(OCCO)c3)N2C1=O`: the composite z-score in experiment [1] was 0.538; in experiment [6], -0.64; in [7], -0.0448; in the experiment with Torsin-1A (Homo sapiens) [8], 1.43; in the experiment with Torsin-1A (Homo sapiens) [9], 1.22; in experiment [10] it was 1.32. The composite z-score in [12] was -0.101. Besides, the z-score in experiment [2] was 0.348 (inactive); in [3] it was -0.286 (inactive); in [4] it was -0.813 (inactive); in experiment [5], -0.78 (inactive); in [11], -0.337 (inactive); in experiment [13] it was 3.07 (inactive). For the same molecule, the z-score in [14] is 0.858 (inactive); in experiment [15], 1.18 (inactive); in experiment [16], 0.448 (inactive); in experiment [17], -0.754; in experiment [18] it was 1.6 (inactive); in experiment [19] it was -0.667 (inactive). In experiment [20], this molecule had a z-score of 0.443.
Consider `CCOC(=O)C1=CC[C@@H](c2ccc(OC)cc2)N(S(=O)(=O)c2ccc(C)cc2)[C@H]1CC`, for which the composite z-score in experiment [1] is 0.174; in experiment [6] it was 1.53; in [7], 0.152; in the experiment with Torsin-1A (Homo sapiens) [8], 0.318; with Torsin-1A (Homo sapiens) [9] it was 0.714; in experiment [10], 0.964. The composite z-score in [12] was -0.0018. The z-score was -5.57 (inactive) in experiment [2]; -0.785 (inactive) in experiment [3]; -0.882 (inactive) in experiment [4]; -0.0915 (inactive) in experiment [5]; 0.938 (inactive) in experiment [11]; 2.22 (inactive) in experiment [13]. Besides, the z-score is -0.258 (inactive) in experiment [14]; -1.07 (inactive) in [15]; -1.62 (inactive) in experiment [16]; 1.27 in experiment [17]; 0.0165 (inactive) in experiment [18]; -0.911 (inactive) in experiment [19]. In addition, the z-score in [20] was 0.209.
`N#Cc1ccc(NN2C(C(O)C3CC=CCC3)C=CC3C(=O)N(c4ccccc4)C(=O)C32)cc1` (stereo not given): the composite z-score in experiment [1] is 0.223; in experiment [6] it was 0.126; in experiment [7] it was -0.0131; in the experiment with Torsin-1A (Homo sapiens) [8], -0.694; with Torsin-1A (Homo sapiens) [9], 0.202; in experiment [10] it was 2.08. In experiment [12], this molecule yielded a composite z-score of 0.364. Besides, the z-score in experiment [2] is 0.595 (inactive); in experiment [3], -1.34 (inactive); in experiment [4], 0.629 (inactive); in [5], 0.516 (inactive); in experiment [11] it was -0.411 (inactive); in experiment [13], 16.9 (active). Besides, the z-score in experiment [14] is 3.34 (inactive); in [15], 0.889 (inactive); in experiment [16], 1.14 (inactive); in experiment [17] it was -0.723; in experiment [18], -1.21 (inactive); in experiment [19], -2.27 (inactive). In experiment [20], the z-score is -2.39.
